# PubChem BioAssay AID587 (National Center for Advancing Translational Sciences (NCATS), 2007)
# Screen size: about 59,000 compounds; about 35 (0.06%) were called active. About 19% were inconclusive and are not listed. No stated cut-off is given here; in the data, active means max dye-equivalent concentration above about 10 nM; inconclusive means between about 1.1 nM and that limit; inactive means weaker than that. The entries come from a sample that favours actives as a whole.
# Assay: qHTS Assay for Spectroscopic Profiling in Texas Red Spectral Region
# Details: Compound fluorescence, Texas Red channel, 547/618 nm
# Text: NIH Molecular Libraries Screening Centers Network [MLSCN] NIH Chemical Genomics Center [NCGC] […] Occasionally, the artifactual effect may originate from the compound#s own spectral or other biophysical properties which generally tend to track its assay concentration. Pre-screening/profiling the library with respect to the compounds# spectral properties should help one exclude false positives early on. While the most informative fluorescent profiling data set is obtained by performing a full excitation and emission scan of each well by using a monochromator-based plate reader, such an approach is practical only on a very limited scale as scanning each well requires long time. An alternative approach, applied here, is to perform plate reader scans using selected excitation and emission wavelength pairs to generate a multidimensional relational database that correlates compound concentration and the respective relative fluorescence intensity at a given wavelength set. A standard curve of Texas Red (TR) present on each plate as six-point concentration series, was used to compute a normalized fluorescence response, termed dye-equivalent concentration, for each compound at each concentration.
# NCGC Assay Protocol Summary: Buffer: 100 mM Tris buffer, pH 8.0 Dye standard plate: The wells in columns 1 through 4 of a Kalypsys polypropylene 1536-well compound plate were filled with standard solutions of fluorophore corresponding to the spectral region of interest. Solutions of TR were placed in the following wells: U1, V1: 3 mM, U2, V2: 300 uM, U3, V3: 30 uM, U4, V4: zero (DMSO), W1, X1: 3 uM, W2, X2: 900 nM, W3, X3: 300 nM, W4, X4: zero (DMSO). Assay Steps: Six uL of buffer were dispensed to 1536-well Greiner black plates. Compounds and dye standards (23 nL) were transferred via Kalypsys PinTool. The plates were incubated for 15 min at room temperature, and then read on ViewLux (Perkin-Elmer) High-throughput CCD imager using 547 nm and 618 nm excitation and emission filter set. Keywords: NIH Roadmap, MLSCN, MLI, MLSMR, qHTS, NCGC, Texas Red, Fluorescent Profiling.
row,SMILES,max dye-equivalent concentration
1,Cc1cc(NC(=O)Cn2nc(C(F)(F)F)c3c2CCCC3)no1,inactive
2,CN1CCN(S(=O)(=O)c2ccc(NC(=O)C3CCCO3)cc2)CC1 (centres undefined),inactive
3,Cc1ccc2nc(-c3ccc(SCC(=O)Nc4cc(C)on4)nc3)[nH]c2c1,inactive
4,COc1cccc(-c2cc(NCCc3c[nH]c4ccc(OC)cc34)ncn2)c1,inactive
5,CCCCCC(=O)Nc1ccc2oc(-c3ccncc3)nc2c1,inactive
6,C=C(C)CSc1nc(N)c2c3c(sc2n1)CCC3,inactive
7,Cc1nc(NCc2ccccc2)c(C(N)=O)c2c1COC(C)(C)C2,inactive
8,CCOc1ccc(-c2nnn(CC(=O)N3CCN(c4ccc(OC)cc4)CC3)n2)cc1OCC,inactive
9,O=C(O)[C@@H](S)[C@H](S)C(=O)O,inactive
10,COc1ccc(NS(=O)(=O)c2ccc(NC(=O)C(C)(C(F)(F)F)C(F)(F)F)cc2)nn1,inactive
11,O=c1[nH][nH]c(=O)c2cc(N3CCCC3)ccc12,inactive
12,COC(=O)[C@@H]1[C@H]2C[C@H]3c4[nH]c5cc(OC)ccc5c4CCN3C[C@@H]2C[C@@H](OC(=O)c2cc(OC)c(OC)c(OC)c2)[C@@H]1OC,inactive
13,O=C(COc1ccc2c3c(c(=O)oc2c1)CCC3)NC1CCCCC1,inactive
14,CCOc1ccc(C2C(C(=O)O)c3ccccc3C(=O)N2CCN2CCOCC2)cc1 (centres undefined),inactive
15,c1ccc2c(Nc3ccncc3)nc(-c3ccc4c(c3)OCO4)nc2c1,inactive
16,CCNc1ncc2nc(CCc3ccccc3)c(=O)n(-c3ccc(OC)cc3)c2n1,inactive
17,COc1ccc(C(C(O)C(=O)c2c[nH]c3ccccc23)N2CCN(c3ccccc3)CC2)cc1 (centres undefined),inactive
18,Cc1nc(NCCN)c(C#N)c2c1COC(C)(C)C2,inactive
19,O=C(Nc1ccccc1F)c1cc(S(=O)(=O)N2CCCCC2)cs1,inactive
20,CC(=O)O[C@]1(C(C)=O)CC[C@@H]2[C@@H]3C=C(C)C4=CC(=O)CC[C@@]4(C)[C@H]3CC[C@]21C,inactive
21,COCCn1c(=O)c(-c2cccs2)nc2cnc(N3CCN(C)CC3)nc21,inactive
22,c1ccc(-c2oc3ncnc(N4CCOCC4)c3c2-c2ccccc2)cc1,inactive
23,CS(=O)(=O)N(CC(=O)NCc1ccco1)c1ccc2c(c1)OCO2,inactive

row,SMILES,max dye-equivalent concentration
1,CCc1ccc2oc(=O)cc(CN3CCCCC3C)c2c1 (centres undefined),inactive
2,COCCn1c(=O)c(CCc2ccccc2)nc2cncnc21,inactive
3,COc1c(F)c(F)c(-c2csc(N)n2)c(F)c1F,inactive
4,CCOCC(=O)Nc1cc(OC)c(Cl)cc1OC,inactive
5,Cc1cc(N2CCCC2)n2nc(C)c(-c3ccccc3)c2n1,inactive
6,CC1Cc2cc(/C(O)=C3\C(=O)C(=O)N(CCN4CCOCC4)C3c3ccccc3F)ccc2O1 (centres undefined),inactive
7,Cc1cccc2cc(CN(Cc3nnnn3Cc3ccccc3)C3CCCC3)c(=O)[nH]c12,inactive
8,CCNc1ncc2ncc(=O)n(Cc3cccc(OC)c3)c2n1,inactive
9,N#Cc1ccc(OCCN2C(=O)NC3(CCSC3)C2=O)cc1 (centres undefined),inactive
10,CN(C)c1ncc2nc(-c3ccc(F)cc3)c(=O)n(Cc3ccc(F)cc3)c2n1,inactive
11,CN/C(=C\[N+](=O)[O-])NCCSCc1csc(CN(C)C)n1,inactive
12,CN(C)/C=C1/Nc2ccccc2C1=O,inactive
13,Cc1ccc(C(=O)Nc2nnc(-c3cccs3)s2)cc1C,inactive
14,Cc1cc(C)c(C#N)c(SCc2ccccc2C(=O)O)n1,inactive
15,COc1ccc(N2CCN(C(=O)CSc3nnc4ncccn34)CC2)cc1,inactive
16,CC(C)c1nc(N2CCOCC2)c(C#N)c2c1COC(C)(C)C2,inactive
17,O=c1c(-c2cc(F)cc(F)c2)nc2cnc(Oc3ccccc3)nc2n1C[C@H]1CCCO1,inactive
18,CCOC(=O)N1CCC(Nc2c(NCCCN3CCN(c4ccc(OC)cc4)CC3)c(=O)c2=O)CC1,inactive
19,CN1CCN2c3ccccc3Cc3ccccc3[C@@H]2C1,inactive
20,N#Cc1ccccc1-c1ccc2ncnc(NCc3cccnc3)c2c1,inactive
21,CCC[C@H]1C(=O)N2C(N(C)C)=Nc3ccc(C)cc3N2C1=O,inactive
22,CC(C)(C)c1ccc(C(=O)NCCC(=O)NCc2ccco2)cc1,inactive
23,CCOCCOC(=O)C1=C(C)N(C)C(=O)NC1c1ccccc1F (centres undefined),inactive

row,SMILES,max dye-equivalent concentration
1,CC(C)C(=O)Nc1cccc(C(=O)Nc2ccc3c(c2)OCO3)c1,inactive
2,CC(C(=O)N1CCOCC1)N1c2cccc3cccc(c23)S1(=O)=O (centres undefined),inactive
3,O=C1CSC(c2cccc(F)c2)N1c1ccccc1F (centres undefined),inactive
4,Cc1nc2nc(COc3ccccc3)[nH]n2c(=O)c1C,inactive
5,Cc1nc2cnc(Nc3ccccc3)nc2n(Cc2ccc(F)cc2)c1=O,inactive
6,CC(C)(C)n1nc2c(c1NC(=O)c1ccc(S(=O)(=O)N3CCCC3)cc1)CS(=O)C2 (centres undefined),inactive
7,COc1ccccc1CNC(=O)CCCNS(=O)(=O)c1cccc2nsnc12,inactive
8,CCC(c1nnnn1C1CCCC1)N1CCN(C(=O)c2ccco2)CC1 (centres undefined),inactive
9,Cc1cc(N2C(=O)C(=O)/C(=C(/O)c3ccc(Cl)cc3)C2c2cccc(Br)c2)no1 (centres undefined),inactive
10,COCCn1c(=O)c(C)nc2cnc(N(C)C)nc21,inactive
11,Cc1cc(C)nc(SCc2nnc(SCC(=O)Nc3ncc(C)s3)n2Cc2ccco2)n1,inactive
12,Fc1cnc(N2CCOCC2)nc1NCc1ccccc1,inactive
13,O=c1c(-c2ccc(F)cc2)nc2cnc(N3CCNCC3)nc2n1Cc1cccs1,inactive
14,CC(C)C(NC(=O)c1cccc(S(=O)(=O)N2CCOCC2)c1)C(=O)NCCc1ccccn1 (centres undefined),inactive
15,CN1CCc2c(sc3c2c(NCc2ccco2)nc2nnnn23)C1,inactive
16,O=S(=O)(c1ccccc1)N1CCC2(CC1)CN(Cc1nccs1)C2,inactive
17,O=C(O)CCC(=O)N(Cc1ccco1)c1nc(-c2ccccc2)cs1,inactive
18,CC[C@H](c1ccccc1)c1cc(C(C)(C)C)cc(C(C)(C)C)c1O,inactive
19,Cn1c(=O)c(-c2ccccc2)nc2cnc(N3CCNCC3)nc21,inactive
20,CCOC(=O)CSc1nc2sc3c(c2c(=O)[nH]1)CC(C)(C)OC3,inactive
21,CCOc1ccccc1/C=c1\sc2nc(-c3ccco3)nn2c1=O,inactive
22,COc1ccc(C(C)=O)cc1COC(=O)Cn1cnc2ccccc2c1=O,inactive
23,O=c1c(CCc2ccccc2)nc2cnc(N3CCNCC3)nc2n1Cc1cccs1,inactive
